Assay results as given in PubChem BioAssay (NCI).
This is part of a sample that, as a whole, favours compounds with a hit. Of some 79,000 tested, about 15% had one in any assay. Active and inactive are the calls of the source. Rule as the data show it: active = growth inhibition above about 70%; inactive = the rest.

What was measured:
[1] = NCI Yeast Anticancer Drug Screen. Data for the rad52 strain (AID 147);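 also: 0% = growth of vehicle-treated control cultures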; settings: S. cerevisiae rad52 mutant growth inhibition, hits give high values
How it was run: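 DNA repair-defective yeast; compound exposure; growth scored against vehicle controls.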

[2] = NCI Yeast Anticancer Drug Screen. Data for the wt1 strain (AID 149);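 also: 0% = growth of vehicle-treated wt1 cultures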; settings: S. cerevisiae wt1 strain (SPY 50644) growth inhibition, hits give high values
How it was run: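 Measured: growth of wt1 yeast under compound versus vehicle treatment, reported as inhibition.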

[3] = NCI Yeast Anticancer Drug Screen. Data for the rad50EPP+ strain (AID 151);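 also: 0% = growth of vehicle-treated control cultures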; settings: S. cerevisiae rad50 mutant strain, hits give high values
How it was run: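 rad50EPP+ yeast treated with test compounds. Readout: growth vs vehicle control.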

[4] = NCI Yeast Anticancer Drug Screen. Data for the mgt1 strain (AID 153); settings: S. cerevisiae mgt1 mutant growth inhibition, hits give high values
How it was run: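 Growth inhibition relative to vehicle controls was scored for the mgt1 yeast strain after compound exposure.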

[5] = NCI Yeast Anticancer Drug Screen. Data for the rad50 strain (AID 155);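 also: 0% = growth of vehicle-only cultures of the same strain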; settings: S. cerevisiae rad50 strain growth inhibition, hits give high values
How it was run: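 Growth of the mutant yeast was measured after compound exposure and referenced to vehicle-treated cultures.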

[6] = NCI Yeast Anticancer Drug Screen. Data for the mec2-1 strain (AID 157); settings: S. cerevisiae mec2-1 strain, hits give high values
How it was run: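 Growth inhibition is read against vehicle-treated controls after compound exposure of the mec2-1 yeast strain, which is defective in DNA damage repair or cell cycle control.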

[7] = NCI Yeast Anticancer Drug Screen. Data for the rad14 strain (AID 159);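 also: 0% = growth of vehicle-treated control cultures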; settings: S. cerevisiae rad14 strain growth inhibition, hits give high values
How it was run: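 Here, inhibition of yeast growth was measured after compound exposure, using a strain with a genetic defect in DNA damage repair and vehicle-treated cultures as the reference.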

[8] = NCI Yeast Anticancer Drug Screen. Data for the sgs1 mgt1 strain (AID 161);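 also: 0% = growth of cultures given vehicle only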; settings: S. cerevisiae sgs1 mgt1 strain, hits give high values
How it was run: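 This yeast growth screen uses a strain with defined DNA-repair lesions; compound-treated growth is compared with vehicle-treated growth.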

[9] = NCI Yeast Anticancer Drug Screen. Data for the CLN2oe strain (AID 163);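 also: 0% = growth of vehicle-only control cultures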; settings: S. cerevisiae CLN2oe strain, hits give high values
How it was run: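 Compound-treated yeast; growth vs vehicle ctrl = % inhibition. Genetically altered strain (cell-cycle control).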

[10] = NCI Yeast Anticancer Drug Screen. Data for the cln2 rad14 strain (AID 165);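 also: 0% = growth equal to vehicle treated cultures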; settings: S. cerevisiae cln2 rad14 strain, hits give high values
How it was run: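 Growth inhibition, relative to vehicle-treated controls, is the read-out. The test organism is a yeast strain with defined genetic alterations, cln2 rad14.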

[11] = NCI Yeast Anticancer Drug Screen. Data for the bub3 strain (AID 167); settings: S. cerevisiae bub3 mutant strain, hits give high values
How it was run: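 Whole-cell yeast assay. The mutant strain was incubated with compounds, and growth inhibition was determined by comparison with vehicle-treated cells.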

[12] = NCI Yeast Anticancer Drug Screen. Data for the wt2 strain (AID 169);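 also: 0% = growth of vehicle-treated yeast cultures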; settings: S. cerevisiae wt2 strain growth inhibition, hits give high values
How it was run: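 Compound exposure of yeast; growth compared with vehicle controls; inhibition reported.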

[13] = NCI Yeast Anticancer Drug Screen. Data for the mlh1 strain (AID 171);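 also: 0% = growth of vehicle-treated control cultures of the same strain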; settings: S. cerevisiae mlh1 strain growth inhibition, hits give high values
How it was run: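 Compounds are applied to a genetically altered yeast strain, and its growth is compared with that of vehicle-treated cultures to give percent inhibition.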

[14] = NCI Yeast Anticancer Drug Screen. Data for the mlh1 rad18 strain (AID 175); settings: S. cerevisiae mlh1 rad18 strain growth inhibition, hits give high values
How it was run: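 Cells of a genetically altered yeast strain, deficient in DNA damage repair, were treated with compound. Their growth was then compared with that of vehicle-treated cultures to give inhibition.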

[15] = NCI Yeast Anticancer Drug Screen. Data for the sgs1 strain (AID 173);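 also: 0% = growth of vehicle-only control cultures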; settings: S. cerevisiae sgs1 mutant, hits give high values
How it was run: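 Compounds applied to genetically altered yeast; growth compared with vehicle-treated cultures to give % inhibition.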

[16] = NCI Yeast Anticancer Drug Screen. Data for the rad18 strain (AID 177); settings: S. cerevisiae rad18 mutant growth inhibition, hits give high values
How it was run: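 Compounds are applied to a repair-deficient yeast strain, and growth is compared with that of vehicle-treated cultures to give percent inhibition.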

[17] = at 5.0 µM (retest, dose inferred, filed as 0.5)
[18] = at 50.0 µM (retest, dose inferred, filed as 5.0)

Measured: growth inhibition

C=CCC1=C(C)C(OC(=O)/C=C/c2ccccc2)CC1=O (stereo unspecified)
inactive: [1]; at 1.2 µM -4% | [1]; at 3.7 µM 0% | [1]; at 11.0 µM 2% | [1]; at 33.0 µM 5% | [1]; at 100.0 µM 39% | [2]; at 1.2 µM -2% | [2]; at 3.7 µM -5% | [2]; at 11.0 µM -5% | [2]; at 33.0 µM -2% | [2]; at 100.0 µM -3% | [3]; at 1.2 µM -1% | [3]; at 3.7 µM 0% | [3]; at 11.0 µM 6% | [3]; at 33.0 µM 7% | [3]; at 100.0 µM 15% | [4]; at 1.2 µM -6% | [4]; at 3.7 µM -2% | [4]; at 11.0 µM -1% | [4]; at 33.0 µM 2% | [4]; at 100.0 µM 29% | [5]; at 1.2 µM 2% | [5]; at 3.7 µM 1% | [5]; [17] 10% | [5]; at 11.0 µM 2% | [5]; at 33.0 µM 8% | [5]; [18] 19% | [5]; at 50.0 µM 2.25% | [5]; at 100.0 µM 39% | [6]; at 1.2 µM -4% | [6]; at 3.7 µM -4% | [6]; [17] -11% | [6]; at 11.0 µM -4% | [6]; at 33.0 µM 0% | [6]; [18] -18% | [6]; at 50.0 µM 5.6% | [6]; at 100.0 µM 7% | [7]; at 1.2 µM 1% | [7]; at 3.7 µM 2% | [7]; at 11.0 µM 4% | [7]; at 33.0 µM 5% | [7]; at 100.0 µM 18% | [8]; [17] 23% | [8]; [18] 39% | [8]; at 50.0 µM 19.4% | [9]; at 1.2 µM 2% | [9]; at 3.7 µM 2% | [9]; at 11.0 µM 5% | [9]; at 33.0 µM 15% | [9]; at 100.0 µM 28% | [10]; [17] 17% | [10]; [18] 36% | [10]; at 50.0 µM 33.5% | [11]; at 1.2 µM 7% | [11]; at 3.7 µM 20% | [11]; [17] 25% | [11]; at 11.0 µM 33% | [11]; at 33.0 µM 36% | [11]; at 50.0 µM 40.6% | [11]; at 100.0 µM 47% | [12]; at 1.2 µM -10% | [12]; at 3.7 µM -11% | [12]; at 11.0 µM -8% | [12]; at 33.0 µM -5% | [12]; at 100.0 µM 12% | [13]; at 1.2 µM -3% | [13]; at 3.7 µM -2% | [13]; at 11.0 µM -2% | [13]; at 33.0 µM 3% | [13]; at 100.0 µM 42% | [14]; [17] 15% | [14]; [18] 59% | [14]; at 50.0 µM 5.85%
active: [11]; [18] 79%

FC(F)(F)c1nc2nc(Cl)c(Cl)nc2n1CCCN1CCOCC1
inactive: [1]; at 1.2 µM 2% | [1]; at 3.7 µM 11% | [1]; at 11.0 µM 20% | [1]; at 33.0 µM 20% | [1]; at 100.0 µM 32% | [2]; at 1.2 µM 0% | [2]; at 3.7 µM 1% | [2]; at 11.0 µM 7% | [2]; at 33.0 µM 12% | [2]; at 100.0 µM 18% | [3]; at 1.2 µM -1% | [3]; at 3.7 µM 5% | [3]; at 11.0 µM 6% | [3]; at 33.0 µM 2% | [3]; at 100.0 µM 4% | [4]; at 1.2 µM 0% | [4]; at 3.7 µM 5% | [4]; at 11.0 µM 8% | [4]; at 33.0 µM 22% | [4]; at 100.0 µM 34% | [5]; at 1.2 µM 5% | [5]; at 3.7 µM 13% | [5]; [17] 29% | [5]; at 11.0 µM 18% | [5]; at 33.0 µM 22% | [5]; [18] 63% | [5]; at 50.0 µM 67% | [5]; at 100.0 µM 27% | [6]; at 1.2 µM 2% | [6]; at 3.7 µM -15% | [6]; [17] 3% | [6]; at 11.0 µM 12% | [6]; at 33.0 µM 16% | [6]; [18] 15% | [6]; at 50.0 µM 33.1% | [6]; at 100.0 µM 27% | [7]; at 1.2 µM 6% | [7]; at 3.7 µM 11% | [7]; at 11.0 µM 36% | [7]; at 33.0 µM 44% | [7]; at 100.0 µM 53% | [8]; [17] 19% | [8]; at 50.0 µM 45.9% | [9]; at 1.2 µM 2% | [9]; at 3.7 µM 13% | [9]; at 11.0 µM 23% | [9]; at 33.0 µM 45% | [9]; at 100.0 µM 57% | [10]; [17] -16% | [10]; [18] 54% | [10]; at 50.0 µM -1.1% | [11]; at 1.2 µM 0% | [11]; at 3.7 µM 4% | [11]; [17] 9% | [11]; at 11.0 µM 22% | [11]; at 33.0 µM 52% | [11]; [18] 56% | [11]; at 50.0 µM 55.8% | [11]; at 100.0 µM 35% | [12]; at 1.2 µM -1% | [12]; at 3.7 µM 3% | [12]; at 11.0 µM 13% | [12]; at 33.0 µM 20% | [12]; at 100.0 µM 26% | [15]; at 1.2 µM 4% | [15]; at 3.7 µM 9% | [15]; at 11.0 µM 30% | [15]; at 33.0 µM 50% | [15]; at 100.0 µM 47% | [14]; [17] 5% | [14]; [18] 57% | [14]; at 50.0 µM 64.7% | [16]; at 1.2 µM -6% | [16]; at 3.7 µM 6% | [16]; at 11.0 µM 31% | [16]; at 33.0 µM 31% | [16]; at 100.0 µM 43%
active: [8]; [18] 72%
